From PubChem BioAssay AID602393 (Broad Institute, 2012)
About 7,000 (2%) of roughly 350,000 compounds were called active. Rule as the data show it: active = activation above about 40%; inconclusive = no clear call, values can overlap the other calls; inactive = below that. The entries come from a sample that favours actives as a whole.

assay: Bmi1 luciferase reporter increase in mESCs, primary screen, esBAF inhibitor project, mouse ES cells, Bmi1 luciferase knock-in, single point (AID 602393); conditions: 24 h, at 12.5 µM, hits give high values;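 also: 0% = median of the plate's neutral control wells and 100% = double that signal; a rise in the Bmi1 reporter signal indicates esBAF inhibition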

**Q.** For `CC(C)(C)c1ccc(OC(=O)N2CCCCC2)cc1`, which reporter increase is on record?
**A.** The reporter increase was 91.1% (active).

**Q.** With `S=C(NCCc1ccccc1)N1Cc2cc(N3CCOCC3)ccc2-n2nncc2C1` as the compound, how does the reporter increase read?
**A.** Its reporter increase is 0.039% (inactive).

**Q.** For `CN(C)C(=O)Oc1ccc(NC(=O)N2CCOCC2)cc1`, which reporter increase is on record?
**A.** The reporter increase was -0.475% (inactive).

**Q.** For `CSCCC(c1nnnn1C(C)(C)C)N1CCC(n2c(=O)[nH]c3ccccc32)CC1` (stereo not given), which reporter increase is on record?
**A.** The reporter increase was -9.76% (inactive).

**Q.** With `COC(=O)C1=C(c2ccc(OCc3ccccc3)cc2)C[C@@H]2CC[C@H]1N2C(=O)NCc1cccc(F)c1` as the compound, how does the reporter increase read?
**A.** The reporter increase was 3.43% (inactive).

**Q.** For `Cc1cc(C)c2c(c1)NP(=S)(c1ccccc1)N2` (stereo not given), which reporter increase is on record?
**A.** The reporter increase was 7.37% (inactive).

**Q.** Which reporter increase does the source give for `COc1ccc2c(c1)NP(=S)(c1ccccc1)N2` (stereo not given) here?
**A.** The reporter increase was 43.7% (active).

**Q.** Which reporter increase does the source give for `C[C@H](CO)N1C[C@H](C)[C@H](CN(C)C(=O)Oc2ccc3ccccc3c2)OCc2cnnn2CCCC1=O` here?
**A.** Its reporter increase is 2.57% (inactive).

**Q.** With `N#Cc1cccc(-c2ccc([C@H]3[C@@H](CO)N4CCCCN(C(=O)Cc5cccnc5)C[C@@H]34)cc2)c1` as the compound, how does the reporter increase read?
**A.** Its reporter increase is 0.128% (inactive).

**Q.** With `CN(C)C(=O)Oc1ccc2c(c1)O/C(=C\c1ccccc1)C2=O` as the compound, how does the reporter increase read?
**A.** The reporter increase was 46.6% (active).

**Q.** Which reporter increase does the source give for `CN1CCN(C(=O)COc2ccc(C(C)(C)C)cc2Br)CC1` here?
**A.** The reporter increase was 1.71% (inactive).

**Q.** For `O=C(NC1CCCCC1)N1Cc2cc(N3CCCCC3)ccc2-n2nncc2C1`, which reporter increase is on record?
**A.** Its reporter increase is 5.49% (inactive).

**Q.** With `O=C(O)[C@H]1[C@H](CO)[C@H]2Cn3c(ccc(-c4ccccc4F)c3=O)[C@@H]1N2C(=O)c1cccnc1` as the compound, how does the reporter increase read?
**A.** Its reporter increase is -1.7% (inactive).

**Q.** For `COC(=O)[C@H]1[C@H](CO)[C@H]2Cn3c(cccc3=O)[C@H]2N1CC1CC1`, which reporter increase is on record?
**A.** Its reporter increase is 0.469% (inactive).

**Q.** For `O=P(OC1=CCCCC1)(c1ccccc1)c1ccccc1`, which reporter increase is on record?
**A.** Its reporter increase is -0.107% (inactive).
